# Measured values as given in PubChem BioAssay (NCI).
# About 83,000 compounds went through this panel and 20% of them were active in at least one assay; those are over-represented in the sample as a whole.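 Plates (96-well) were seeded with cells, treated with compound at one concentration, and incubated for 48 hours before percent growth was determined.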 Values without a mark were called inactive. Activity calls are given as the source filed them. The calls were made as follows: active = growth percent below 10; inactive = the rest.
# Legend:
# Assay in all cases: NCI-60 one-dose screen, 48 h (100 = growth as untreated, 0 = no growth, -100 = all killed)
# Details in all cases: 10 µM unless noted
# OVCAR-8 ovarian = tested on: OVCAR-8 ovarian
# OVCAR-5 ovarian = tested on: OVCAR-5 ovarian
# OVCAR-4 ovarian = tested on: OVCAR-4 ovarian
# SK-OV-3 ovarian = tested on: SK-OV-3 ovarian
# IGROV1 ovarian = tested on: IGROV1 ovarian
# OVCAR-3 ovarian = tested on: OVCAR-3 ovarian
# HS 578T breast = tested on: HS 578T breast
# NCI/ADR-RES ovarian = tested on: NCI/ADR-RES ovarian
# T-47D breast = tested on: T-47D breast
SMILES,growth (OVCAR-8 ovarian),growth (OVCAR-5 ovarian),growth (OVCAR-4 ovarian),growth (SK-OV-3 ovarian),growth (IGROV1 ovarian),growth (OVCAR-3 ovarian),growth (HS 578T breast),growth (NCI/ADR-RES ovarian),growth (T-47D breast)
COc1ccc(-c2cc(-c3nnc(SCC(=O)Nc4ccc(/C(C)=N\O)cc4)o3)c3ccccc3n2)cc1,105%,113%,103%,111%,112%,98%,99.9%,102%,102%
Cc1ccc(CS/C(=C\c2ccc([N+](=O)[O-])cc2)C(=O)c2ccc(F)cc2)cc1,57.1%,97.7%,60.6%,79.2%,58.5%,60.1%,8.91% (active),49.6%,49.6%
CC(=O)OCC1OC(OC2C(COC(C)=O)OC(OCCC[S-])C(OC(C)=O)C2OC(C)=O)C(OC(C)=O)C(OC(C)=O)C1OC(C)=O.[Au+].c1ccc(CN2[CH-]N(Cc3ccccc3)C(c3ccccc3)=C2c2ccccc2)cc1 (configuration not stated),22%,62.4%,17.5%,13%,35.3%,-2.96% (active),47.5%,96.6%,18.8%
CN(CCC#N)C(=O)Nc1ccccc1,102%,111%,,100%,106%,108%,105%,102%,97.2%
COC(=O)/C=C1\SC(=Nc2ccc(C(F)(F)F)cc2)N(CCc2c[nH]c3ccccc23)C1=O,-9.92% (active),-41.4% (active),-33.2% (active),10.4%,-66.1% (active),-91% (active),-2.51% (active),-12.9% (active),-40.7% (active)
Cc1ccc(SC2c3ccc(C)cc3Oc3nc(N)c(C#N)c(N)c32)cc1 (configuration not stated),95%,121%,74.8%,102%,25.9%,,96.2%,92.1%,16.8%
CC(=O)ON1CCCC(P(=O)(OCOC(=O)C(C)(C)C)OCOC(=O)C(C)(C)C)C1=O (configuration not stated),-0.681% (active),17.7%,13.3%,6.56% (active),-28.4% (active),2.58% (active),1.28% (active),-2.01% (active),16.4%
Cn1c2ccccc2c2c(OC(=O)c3ccccc3)c3c(nc21)-c1ccccc1C3,92.7%,112%,95.7%,92%,82.5%,99.1%,107%,99%,63.7%
Cc1c(Cl)cccc1NC(=O)c1sc2nc3c(cc2c1N)CCCCC3,31.5%,58.3%,59.2%,47.8%,54.9%,-3.42% (active),38%,19.7%,44%
C=C1C(=O)O[C@H]2[C@H]1CC/C(COC(=O)N1CCC[C@H]1C(=O)Nc1ccc(OC)c(C(N)=O)c1O)=C\CC[C@@]1(C)O[C@@H]21,44.4%,68.5%,52%,88.8%,14.7%,4.49% (active),71.8%,106%,29.8%
[2H]c1nc(Nc2ncc3cc(C(=O)N(C)C)n(C4CCCC4)c3n2)c([2H])c([2H])c1N1C([2H])([2H])C([2H])([2H])NC([2H])([2H])C1([2H])[2H],73.8%,40.3%,93.1%,57.1%,65.8%,97%,67.1%,106%,53.2%
O=c1[nH]c2ccccc2cc1-c1nc2ccncc2[nH]1,88.7%,112%,85.5%,90.5%,84.2%,90.9%,76.1%,108%,77.8%
Cn1nc(C(F)(F)F)c(-c2cc(C(F)(F)F)cc(C(F)(F)F)c2)c1-c1ccc(OCc2ccc(Cl)cc2)cc1O,8.36% (active),29.1%,20.7%,-13.5% (active),31.4%,7.02% (active),4.39% (active),1.98% (active),-11.6% (active)
C#C[C@@]1(O)[C@@H](CO)O[C@@H](n2ccc3c(N)ncnc32)[C@@H]1O,-21.7% (active),25.6%,0.622% (active),-7.62% (active),4.28% (active),18.2%,51.6%,-9.78% (active),-34% (active)
O=C1CC23OC4ON=C(Br)C4C2C(O)c2ccccc2N13 (configuration not stated),104%,114%,120%,93.5%,88.8%,96.3%,98.4%,94.5%,100%
CCCn1cc(/C=N\N=C2\C(=O)Nc3ccc(C)cc32)c2ccccc21,47.5%,84.6%,41.8%,88.4%,39.4%,2.1% (active),74%,76.3%,39.6%
CCOC(=O)c1c(C)nc2c(c1N)/C(=C/c1cccs1)C(=O)N2Cc1ccccc1,70.7%,119%,82.3%,96.6%,48%,53.2%,93.2%,79%,43%
C[C@H]1[C@H](C)CC[C@]2(C(=O)OCCOCCOCC[P+](c3ccccc3)(c3ccccc3)c3ccccc3)CC[C@]3(C)C(=CC[C@@H]4[C@@]5(C)CC[C@H](OC(=O)C(Cl)Cl)C(C)(C)[C@@H]5CC[C@]43C)[C@H]12,11%,37.3%,6.72% (active),-0.459% (active),15.1%,16.1%,38.4%,,21.8%
Cc1cnc(SCc2ccc(Cl)cc2)[nH]c1=S,101%,97.5%,92.3%,108%,103%,94.1%,112%,103%,88%
COC1=CC2C=C(C3N(c4ccccc4)NC(=O)[C@@H]4CCCN34)C(=O)NC2C=C1 (some centres not stated),110%,107%,96.8%,104%,105%,104%,99%,101%,99%
CN1CCN(C(=O)[C@@]2(C)CC[C@]3(C)CC[C@]4(C)C(=CC[C@@H]5[C@@]6(C)CC[C@H](OC(=O)c7cccnc7)C(C)(C)[C@@H]6CC[C@]54C)[C@@H]3C2)CC1,60.2%,78.7%,35.2%,79.3%,88.2%,80.9%,,77.6%,57.6%
COc1ccc2nc(-c3ccc(Cl)cc3)cc(-c3nnc(SC/C(=N/O)c4ccccc4)o3)c2c1,49.7%,84.2%,16.7%,69.6%,50.8%,,71.9%,57.4%,27%
CCOC(=O)C1=C(C)n2nc(CC#N)c(C#N)c2NC1c1ccc(CC)cc1 (configuration not stated),104%,99.8%,93.2%,98.2%,69.9%,99.2%,115%,96.9%,94.9%
